# According to PubChem BioAssay (NCI):
# Compounds without any hit were thinned out: in the full panel of roughly 83,000, 20% have a hit.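 Method: cells in 96-well plates; compound added at one concentration; 48 h incubation; percent growth measured; values under 10 scored active.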 Calls of active or inactive are those of the source.
# System: BT-549 breast
# Assay: NCI-60 one-dose screen, 48 h (100 = growth as untreated, 0 = no growth, -100 = all killed)
# Conditions: 10 µM unless noted
row,SMILES,growth
1,COC(=O)c1cc(-c2cccs2)c(C#N)c(N)c1C#N,107% (inactive)
2,Cc1cc(Nc2nc(C(=O)Nc3ccccc3)nc3ccccc23)n[nH]1,50.6% (inactive)
3,CNC(C)=O,76.3% (inactive)
4,CN(C)c1ccc(-c2ccc(-c3ccc(C(=N)N)cn3)o2)cc1,-11.8% (active)
5,CCN1C(=O)N(CC)C2C1NN=c1s/c(=C\c3cccc(F)c3)c(=O)n12 (stereo unspecified),17.1% (inactive)
6,O=C(CC(O)c1ccncc1)c1ccccc1 (stereo unspecified),-63.7% (active)
7,CCN1C(=S)N(CC)C2Nn3c(s/c(=C4\C(=O)N(C)c5ccccc54)c3=O)=NC21 (stereo unspecified),74.7% (inactive)
8,O=C(Nc1ccc(Cl)cc1)c1cc(-c2ccc(F)cc2)c2sc(=O)[nH]c2n1,-13.1% (active)
9,C#CCN1C(=O)/C(=c2\sc3n(c2=O)NC2C(N=3)N(CC)C(=O)N2CC)c2ccccc21 (stereo unspecified),83.4% (inactive)
10,C=C1C(=O)O[C@H]2[C@H]1CC/C(COC(=O)NCc1cc(OC)cc(OC)c1)=C\CC[C@@]1(C)O[C@@H]21,-5.77% (active)
11,COc1ccc(C2CC(=O)Nc3c2c(C)nn3-c2nc3ccccc3[nH]2)cc1OC (stereo unspecified),75.5% (inactive)
12,COc1ccc(NC(=O)CSc2nc3ccccc3c(=O)n2Cc2cc(OC)c(OC)c(OC)c2)cc1,89.1% (inactive)
13,COc1cccc(NC(=O)Cn2cc3c(=O)oc4ccccc4c3n2)c1,94.5% (inactive)
14,CCCCCC(=O)OCc1ccccc1,84.5% (inactive)
15,CCCCCCCCCN1C(=O)/C(=c2\sc3n(c2=O)C2C(NN=3)N(CC)C(=O)N2CC)c2ccccc21 (stereo unspecified),82.2% (inactive)
16,Nc1c(C(=O)Nc2cccc([N+](=O)[O-])c2)sc2nc3c(cc12)C(O)CCC3 (stereo unspecified),58.1% (inactive)
17,COc1ccc(/C=c2\sc3n(c2=O)C2C(NN=3)N(C)C(=O)N2C)cc1 (stereo unspecified),75.3% (inactive)
18,CC(Br)C(O)c1cc2c(cc1Br)OCO2 (stereo unspecified),96.6% (inactive)
19,CC/C=C\C/C=C\C[C@H]1C/C=C2/C(=O)C=C[C@H]2C/C=C\CCC(=O)O1,-7.41% (active)

row,SMILES,growth
1,CCN(C(=O)c1cc2ccccc2[nH]1)[C@H]1CCC[C@@H](NCc2ccc(OC)cc2)C1,102% (inactive)
2,COc1ccc(NC(=O)/N=c2\oc3c(OC)cccc3cc2-c2cc3ccccc3[nH]2)cc1,81.9% (inactive)
3,COc1ccc(/C=N/NC(=O)Cn2c(Cc3cccc4ccccc34)nc3ccccc32)cc1,107% (inactive)
4,COc1cccc2cc(-c3cc4ccccc4[nH]3)/c(=N/C(=S)Nc3ccccc3)oc12,95.2% (inactive)
5,CCCCCCCCCCCCOB(OCCCCCCCCCCCC)OCCCCCCCCCCCC,96.7% (inactive)
6,COc1ccc(/C=C/C(=O)OCC(=O)NNC(=O)c2ccccc2)cc1OC,98.6% (inactive)
7,COc1ccc(NC(=S)/N=c2\oc3c(OC)cccc3cc2-c2cc3ccccc3[nH]2)cc1,90.4% (inactive)
8,Cc1oc2nc[nH]c(=O)c2c1C(=O)/C=C/c1ccc(Cl)cc1,20.2% (inactive)
9,COc1ccc(Cl)cc1NC(N)=S,107% (inactive)
10,c1ccn2nnnc2c1,67.2% (inactive)
11,O=C(/C=C/CN1CCCCC1)Nc1cc2c(Nc3ccc(F)c(Cl)c3F)ncnc2cc1OCCOC(F)F,18.3% (inactive)
12,CCN1C(=O)N(CC)C2Nn3c(s/c(=C4\C(=O)N(C5CCCC5)c5ccccc54)c3=O)=NC21 (stereo unspecified),79.3% (inactive)
13,C=CCN=C1NC(=O)/C(=C/c2cc(C(C)(C)C)c(O)c(C(C)(C)C)c2)S1,55.6% (inactive)
14,Nc1c(C(=O)Nc2ccccc2)sc2nc3c(cc12)CCCCC3,48.8% (inactive)
15,O=C1N=C(c2c(-c3[nH]c(=O)c4ccc(Br)cc4c3O)c(O)c3ccccc3c2O)C(=O)c2cc(Br)ccc21,-25.4% (active)
16,CCCCCCCC/C=C\CCCCCCCCOc1ccccc1CCOP(=O)(O)OCC[N+](C)(C)C,88.3% (inactive)
17,CC(C)C[C@H](NC(=O)[C@@H](Cc1ccccc1)n1ccc(Nc2ccccc2)cc1=O)B(O)O,-10.5% (active)
18,COc1ccc(/C=C2\Oc3cc(OCCN4CCCC4)ccc3C2=O)c(OC)c1,94.2% (inactive)
19,Oc1ccc(N=Cc2ccccc2)cc1,70.7% (inactive)

# System: MDA-MB-435 melanoma
# Assay: as above
# Conditions: 10 µM unless noted
row,SMILES,growth
1,COC(=O)c1cc(-c2cccs2)c(C#N)c(N)c1C#N,104% (inactive)
2,Cc1cc(Nc2nc(C(=O)Nc3ccccc3)nc3ccccc23)n[nH]1,64.9% (inactive)
3,CNC(C)=O,105% (inactive)
4,CN(C)c1ccc(-c2ccc(-c3ccc(C(=N)N)cn3)o2)cc1,-84.2% (active)
5,CCN1C(=O)N(CC)C2C1NN=c1s/c(=C\c3cccc(F)c3)c(=O)n12 (stereo unspecified),-34.1% (active)
6,O=C(CC(O)c1ccncc1)c1ccccc1 (stereo unspecified),105% (inactive)
7,CCN1C(=S)N(CC)C2Nn3c(s/c(=C4\C(=O)N(C)c5ccccc54)c3=O)=NC21 (stereo unspecified),-43.1% (active)
8,O=C(Nc1ccc(Cl)cc1)c1cc(-c2ccc(F)cc2)c2sc(=O)[nH]c2n1,8.39% (active)
9,C#CCN1C(=O)/C(=c2\sc3n(c2=O)NC2C(N=3)N(CC)C(=O)N2CC)c2ccccc21 (stereo unspecified),-26.6% (active)
10,C=C1C(=O)O[C@H]2[C@H]1CC/C(COC(=O)NCc1cc(OC)cc(OC)c1)=C\CC[C@@]1(C)O[C@@H]21,-29.1% (active)
11,COc1ccc(C2CC(=O)Nc3c2c(C)nn3-c2nc3ccccc3[nH]2)cc1OC (stereo unspecified),24.7% (inactive)
12,COc1ccc(NC(=O)CSc2nc3ccccc3c(=O)n2Cc2cc(OC)c(OC)c(OC)c2)cc1,101% (inactive)
13,COc1cccc(NC(=O)Cn2cc3c(=O)oc4ccccc4c3n2)c1,88.1% (inactive)
14,CCCCCC(=O)OCc1ccccc1,96.3% (inactive)
15,CCCCCCCCCN1C(=O)/C(=c2\sc3n(c2=O)C2C(NN=3)N(CC)C(=O)N2CC)c2ccccc21 (stereo unspecified),-9.54% (active)
16,Nc1c(C(=O)Nc2cccc([N+](=O)[O-])c2)sc2nc3c(cc12)C(O)CCC3 (stereo unspecified),-22.9% (active)
17,COc1ccc(/C=c2\sc3n(c2=O)C2C(NN=3)N(C)C(=O)N2C)cc1 (stereo unspecified),-60.6% (active)
18,CC(Br)C(O)c1cc2c(cc1Br)OCO2 (stereo unspecified),110% (inactive)
19,CC/C=C\C/C=C\C[C@H]1C/C=C2/C(=O)C=C[C@H]2C/C=C\CCC(=O)O1,3.37% (active)

row,SMILES,growth
1,CCN(C(=O)c1cc2ccccc2[nH]1)[C@H]1CCC[C@@H](NCc2ccc(OC)cc2)C1,93.1% (inactive)
2,COc1ccc(NC(=O)/N=c2\oc3c(OC)cccc3cc2-c2cc3ccccc3[nH]2)cc1,82.6% (inactive)
3,COc1ccc(/C=N/NC(=O)Cn2c(Cc3cccc4ccccc34)nc3ccccc32)cc1,103% (inactive)
4,COc1cccc2cc(-c3cc4ccccc4[nH]3)/c(=N/C(=S)Nc3ccccc3)oc12,87.9% (inactive)
5,CCCCCCCCCCCCOB(OCCCCCCCCCCCC)OCCCCCCCCCCCC,114% (inactive)
6,COc1ccc(/C=C/C(=O)OCC(=O)NNC(=O)c2ccccc2)cc1OC,104% (inactive)
7,COc1ccc(NC(=S)/N=c2\oc3c(OC)cccc3cc2-c2cc3ccccc3[nH]2)cc1,77.2% (inactive)
8,Cc1oc2nc[nH]c(=O)c2c1C(=O)/C=C/c1ccc(Cl)cc1,6.74% (active)
9,COc1ccc(Cl)cc1NC(N)=S,104% (inactive)
10,c1ccn2nnnc2c1,99.5% (inactive)
11,O=C(/C=C/CN1CCCCC1)Nc1cc2c(Nc3ccc(F)c(Cl)c3F)ncnc2cc1OCCOC(F)F,8.14% (active)
12,CCN1C(=O)N(CC)C2Nn3c(s/c(=C4\C(=O)N(C5CCCC5)c5ccccc54)c3=O)=NC21 (stereo unspecified),-15.9% (active)
13,C=CCN=C1NC(=O)/C(=C/c2cc(C(C)(C)C)c(O)c(C(C)(C)C)c2)S1,-2.99% (active)
14,Nc1c(C(=O)Nc2ccccc2)sc2nc3c(cc12)CCCCC3,-50.7% (active)
15,O=C1N=C(c2c(-c3[nH]c(=O)c4ccc(Br)cc4c3O)c(O)c3ccccc3c2O)C(=O)c2cc(Br)ccc21,-63.4% (active)
16,CCCCCCCC/C=C\CCCCCCCCOc1ccccc1CCOP(=O)(O)OCC[N+](C)(C)C,92.7% (inactive)
17,CC(C)C[C@H](NC(=O)[C@@H](Cc1ccccc1)n1ccc(Nc2ccccc2)cc1=O)B(O)O,-51.3% (active)
18,COc1ccc(/C=C2\Oc3cc(OCCN4CCCC4)ccc3C2=O)c(OC)c1,94.3% (inactive)
19,Oc1ccc(N=Cc2ccccc2)cc1,97.8% (inactive)
